Compound activity as filed in PubChem BioAssay.
Compounds with a hit are over-represented: about 5.4% of the library has one in this group of screens.
Beta cell apopt = inhibitors of cytokine-induced beta cell apoptosis, primary screen, luminescence; INS-1E cytokine-induced death, ATP luminescence, 48 h; percent of positive-control rescue, neutral wells zero; protection from apoptosis, % (test concentration not listed); 300,000 compounds, 0.8% hits; AID 435005, 2010;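 active = Every replicate reaches about 75%, or at least half do and their mean reaches it too, limit read from the data; inconclusive = At least half of replicates reach the limit but their mean does not; inactive = Under half of replicates reach the limit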;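 also: 0% = cytokine-treated negative control wells and 100% = positive control rescue; higher means more ATP so stronger rescue from cytokine killing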
SKKanGAS inh = S. pyogenes SKKanGAS growth inhibitors in kanamycin, primary screen, streptokinase expression inhibitor project, SKKanGAS strain, BacTiter-Glo luminescence; 6 h; inhibition, % at 7.5 µM; 300,000 compounds, 1.3% hits; AID 1662, 2009;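 active = mean replicate score, as percent of positive control median, at least 50; inconclusive = mean below 50 but one replicate at or above 50; inactive = mean and every replicate below 50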;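 also: strain carries kanamycin resistance gene driven by streptokinase promoter and grows in 40 µg/ml kanamycin; loss of luminescence reflects streptokinase promoter inhibition or plain growth inhibition; 0% = median of DMSO wells and 100% = positive control at its reference dose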
MPTP inh = mitochondrial permeability transition pore inhibitors, primary screen, biochemical, isolated mouse mitochondria, absorbance; inhibition, % at 10 µM; 360,000 compounds, 1.4% hits; AID 602449, 2012; Ca2+ swelling absorbance, 30 min;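 active = inhibition of 50% or more, scaled per plate between neutral and stimulator controls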;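 also: 0% = DMSO wells given calcium and 100% = 1 mM EGTA wells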
Mdm2 MdmX PPI = inhibitors of human Mdm2-MdmX association, primary screen, cell-based, luminescence, split luciferase, SaOS-2, uHTS; Protein Mdm4 (Homo sapiens) + E3 ubiquitin-protein ligase Mdm2 (Homo sapiens), …; SaOS-2 split-luciferase Mdm2/MdmX complementation; inhibition, % at 8 µM; 330,000 compounds, 3% hits; AID 485346, 2010;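 active = inhibition of at least 50% at 8 µM in the primary screen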
Calb FLC = C. albicans growth inhibition with fluconazole, primary screen, CaCi-2 strain, Alamar Blue fluorescence. C. albicans CaCi-2 (fluconazole-resistant clinical isolate) + fluconazole, 48 h. growth inhibition, % (concentration not given with the values). 300,000 compounds, 0.57% hits. AID 1979, 2009;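 active = growth inhibition above about 58% in most replicates, limit read from the data, passing the limit was not always enough; inconclusive = exactly half the replicates above a set limit; inactive = most replicates below a set limit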;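 also: all wells also contain fluconazole at 8 µg/ml as a sub-toxic cotreatment; 0% = median of DMSO wells and 100% = median of geldanamycin control wells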
CSC inhib = cancer stem cell viability inhibitors, primary screen, luminescence; cancer stem cell-like cells viability; inhibition, % at 7.5 µM; 300,000 compounds, 1.1% hits; in the data active = inhibition above about 75%; inconclusive = no clear call, values can overlap the other calls; tested in HMLE shEcad cells
Mdm2 MdmX conf = Mdm2-MdmX complex disruptors, retested hits, confirmation, luminescence, single concentration | shares compounds with Mdm2 MdmX PPI | Mdm2-MdmX binding, luminescent assay | inhibition, % at 8 µM | 10,000 compounds, 55% hits | AID 489028, 2010; in the data active = inhibition above about 40%
FLuc counter = full-length luciferase signal inhibition, confirmation, counter-screen for Mdm2/MdmX interaction inhibitor project, cell-based, single concentration, SaOS-2 | shares compounds with Mdm2 MdmX PPI | SaOS-2 full-length luciferase counterscreen, luminescence | inhibition, % at 8 µM | 6,200 compounds, 77% hits | AID 504607, 2011;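 active = mean inhibition at 8 µM reaching about 37%, which flags the compound as non-specific, limit read from the data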;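 also: p53-null SaOS-2 cells with luciferase driven by a doxycycline-inducible promoter; compound on cells about two nights before reading with doxycycline added after day one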
* hit, by the source's call; u = inconclusive; x = not tested or not shown.

SMILES	Beta cell apopt	SKKanGAS inh	MPTP inh	Mdm2 MdmX PPI	Calb FLC	CSC inhib	Mdm2 MdmX conf	FLuc counter
COc1ccc(O)c(/C=N/NC(=O)c2ccc(CSc3nc(C)cc(C)n3)cc2)c1	u	16	9	77*	119*	110*	74*	31
Cc1ccc2nc(NC(=O)C3CCN(c4ncnc5sc(C)c(C)c45)CC3)sc2c1	3	26	-1	29	-3	-3	x	x
COc1ccc(NS(=O)(=O)c2ccc(-c3coc(C)n3)cc2)c(OC)c1	17	3	2	17	-13	-7	x	x
Cc1cc(=O)n2[nH]cc(-c3ccccc3)c2n1	-5	-1	-1	2	1	-6	x	x
CC1CC(C)CN(CCCNC(=O)c2ccc3c(c2)N(Cc2ccccc2)C(=O)c2ccccc2S3=O)C1 (configuration not stated)	7	0	2	64*	5	8	41*	69*
Cc1ccc(C)c(NC(=S)NC(NC(=O)N(C)C)C(Cl)(Cl)Cl)c1 (configuration not stated)	-10	-14	-1	14	7	-10	x	x
COc1cccc(-c2nn(C)c3sc(C(=O)NCc4ccco4)cc23)c1	-2	6	0	61*	-1	-5	40*	69*
CC(=O)c1ccc(NS(=O)(=O)c2cc(-c3cnc(C4CC4)o3)ccc2C)cc1	x	8	0	44	-5	x	x	x
Cc1ccc(-n2[nH]c(=O)c(-c3ccccn3)c2C)cc1	5	-26	2	79*	u	-13	81*	54*
O=C(NNc1ccccc1[N+](=O)[O-])Nc1ccccc1	-8	5	3	14	-22	6	x	x
Cc1ccc(C(=O)O/N=C(\N)c2ccccn2)c(Cl)c1	x	16	1	96*	-4	26	89*	20
O=C(CN1c2ccccc2Sc2ccccc21)N/N=C/c1ccc(Cl)cc1	11	12	-3	71*	-8	62	1	x
N#CC(C#N)=c1ccc2c(c1)N1C(c3ccccc3)=CC(c3ccccc3)C3CCCCC31N=2 (configuration not stated)	0	18	4	61*	15	6	32	x
O=C(NC1CCCC1)C1CCN(C(=O)c2ccc(Cl)cc2Cl)CC1	2	2	-1	3	-1	-7	x	x
Cc1cccc(Nc2nc(N)nc(CCl)n2)c1	-10	-2	2	68*	-1	10	64*	61*
NS(=O)(=O)c1ccc(CCNC(=O)c2cncc(Br)c2)cc1	-9	0	-2	10	-4	-18	x	x
COc1cccc(-n2nnnc2SCC(=O)Nc2ccc3c(c2)OCCO3)c1	-3	4	0	79*	x	7	28	x
NS(=O)(=O)c1ccc(CCNc2nc3c(-c4cccc(F)c4)nnn3c3ccccc23)cc1	19	13	2	67*	7	5	31	x
Cc1ccc(C)c2sc(NC(=O)c3nc4ccccc4s3)nc12	13	0	0	58*	4	0	23	x
CCOc1ccc(-c2nc(C#N)c(NC3CC3)o2)cc1	-5	4	5	-16	-26	-5	x	x
S=c1[nH]c(-c2ccccc2)cn1/N=C/c1ccccc1Br	18	11	0	-18	-25	23	x	x
COc1ccc(OC)c(NS(=O)(=O)c2ccc(N3CCCC3=O)cc2)c1	15	4	-1	72*	-12	57	57*	83*
O=C(Nc1ccc(OCC(F)(F)C(F)F)c(C(F)(F)F)c1)c1ccccc1	2	9	4	14	12	68	x	x
CC(=O)Nc1cccc(C(=O)/C=C/c2ccc(/C=C/C(=O)c3cccc(NC(C)=O)c3)cc2)c1	14	7	x	98*	-14	77*	31	x
Cc1noc(C)c1COc1ccc(C(=O)N(C)CCOc2ccccc2)cc1	3	x	0	-11	x	x	x	x
SMILES	Beta cell apopt	SKKanGAS inh	MPTP inh	Mdm2 MdmX PPI	Calb FLC	CSC inhib	Mdm2 MdmX conf	FLuc counter
CC1=NN(c2ccc(C)c(C)c2)C(=O)/C1=C\C=C\c1ccc([N+](=O)[O-])o1	84*	9	4	77*	2	-14	57*	41*
Cc1cc(F)ccc1S(=O)(=O)N1CCCCC1CCNC(=O)C(=O)NCc1ccccn1 (configuration not stated)	4	-1	-1	20	-1	1	x	x
O=C1c2ccccc2C(=O)C1c1ccccn1	1	-11	1	-7	7	10	x	x
O=C1C=C(c2cc3ccccc3s2)C[C@@H](c2ccc3c(c2)OCO3)C1	-17	x	2	67*	x	-11	41*	101*
Cn1c(=O)c2[nH]c(N3CCN(c4cccc(O)c4)CC3)nc2n(C)c1=O	-2	3	0	49	5	14	x	x
COc1ccc(C(=O)N(Cc2ccccc2)Cc2cc3cc4c(cc3[nH]c2=O)OCCO4)cc1	-1	9	-1	51*	14	6	65*	51*
S=C(Nc1ccccc1)Nc1ccc(OCc2ccccc2)cc1	-12	-4	9	-3	7	-7	x	x
CCN1CCN(c2ccc(S(=O)(=O)N3CCOCC3)cc2NC(=O)c2cccc([N+](=O)[O-])c2)CC1	-10	x	-1	21	x	-15	x	x
COc1ccc([C@H]2CC(=O)C=C(c3ccc(OC)cc3OC)C2)cc1	7	x	0	51*	x	71	34	98*
Oc1ccc(Nc2nc(N3CCCC3)c3ccccc3n2)cc1	99*	4	16	85*	3	x	16	x
CCOC(=O)C(C)Oc1cccc2c(=O)n(CC(=O)NCc3ccco3)ccc12 (configuration not stated)	26	0	-1	51*	4	55	58*	63*
O=C(/C=C/c1ccc([N+](=O)[O-])cc1)OCC(=O)N1CCCC1	-6	x	0	18	x	6	x	x
CCCN(CC(=O)Nc1ccccc1Br)CC(=O)Nc1ccc(F)c(F)c1F	9	2	5	23	-2	-3	x	x
O=C(/C=C/c1ccco1)NC(=S)Nc1nc(-c2ccc3ccccc3c2)cs1	9	6	4	78*	-3	76*	45*	48*
COc1ccc(-n2c(SCCC#N)nnc2-c2cc(Cl)ccc2OC)cc1Cl	0	3	1	54*	20	67	64*	51*
CC(C)CC(c1nnnn1CC1CCCO1)N1CCN(c2cccc(Cl)c2)CC1 (configuration not stated)	-5	-1	1	2	7	65	x	x
CN(C)S(=O)(=O)c1ccc(Cl)c(NC(=O)COC(=O)CCC2CCCCC2)c1	5	x	-2	12	x	-10	x	x
